This passage reports inhibition results from PubChem BioAssay AID1947 (The Scripps Research Institute Molecular Screening Center, 2009).

SMILES strings stand for the structures. Screen size: about 300,000 compounds; about 990 (0.33%) were called active. This is one part of a sample in which actives are shown more often than they occur. A number with no mark means an inactive call.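 Rule for the calls: active = inhibition above the screen mean inhibition plus 3 SD, computed separately per campaign (cut at about 18% in these data); inactive = the rest.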

The test system of the assay is Fam108B (ABHD17B) serine hydrolase [Mus musculus]. Description: inhibition of Fam108B (ABHD17B) hydrolase – biochemical, fluorescence polarization, counter-screen for RBBP9 inhibitor project, primary screen (AID 1947).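 Note: inhibitors lower polarization as less probe binds the enzyme.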 As to conditions: recombinant Fam108B, FP-Rh probe fluorescence polarization; at 9.51 µM; hits give high values. (In general: Fluorescence polarisation rises when a labelled molecule tumbles more slowly, as on binding a larger partner.)
On to `COc1ccc(-c2nc(CS(=O)CC(=O)NCc3ccccc3)c(C)o2)cc1OC` (stereo not drawn), for which the inhibition (in general, the drop in the measured response relative to a control, in per cent) is 0.72%.

For the compound `CC[N+](C)(CC)CCC[n+]1c(-c2ccccc2)c2cc(N)ccc2c2ccc(N)cc21`, the inhibition is 74.1% (active).

For `CN1/C(=C\C=C2\N=C(c3ccc(F)cc3)OC2=O)C(C)(C)c2ccccc21`, the inhibition is -7.15%.

In the case of `Cc1ccc(-c2nc3c(cnn3-c3ccccc3)c(=O)o2)cc1`, the inhibition is 22.6% (active).

For `Cc1ccc(-n2ncc3c(=O)n(-c4ccc(C)c(C)c4)c(-c4ccco4)nc32)cc1`, the inhibition was -5.3%.

Take `CCCCC(=O)Nc1nc(C)c(-c2csc(Nc3ccc(Cl)cc3)n2)s1`: the inhibition is 20.4% (active).

For the compound `Cc1ccc(-c2ccnc3nc(Sc4ncc(C(F)(F)F)cc4Cl)nn23)cc1`, the inhibition was -3.23%.

For `COc1ccc(C)cc1S(=O)(=O)NCCc1ccccc1`, the inhibition was 1.15%.

`COc1ccc(NC(=O)CSc2nnc(Cc3ccccc3)c(=O)n2N)cc1`: the inhibition was 0.31%.

For `CC(N=Cc1nc(-c2ccccc2)oc1O)c1ccccc1` (stereo not drawn), the inhibition is 4.55%.

`Cc1ccc(NS(=O)(=O)c2ccc(C)c(NC(=O)COc3ccc4ccccc4c3)c2)c(C)c1`: the inhibition is -29.8%.

Turning to `CCN(CC(=O)Nc1ccc2c(c1)OCO2)S(=O)(=O)c1ccccc1`, the inhibition was 3.09%.

As to `COc1ccccc1NS(=O)(=O)c1ccc(C)c(C(=O)NCC(c2ccco2)N(C)C)c1` (stereo not drawn), the inhibition is -0.42%.

Take `CC1CC(C)CN(S(=O)(=O)c2cccc(C(=O)N3C(=O)c4cccc(N)c4C3=O)c2)C1` (stereo not drawn): the inhibition was -1.13%.

Turning to `CCOc1ccc(N2CC(C(=O)NCCN3C(=O)S/C(=C\c4cccnc4)C3=O)CC2=O)cc1` (stereo not drawn), the inhibition was 0.71%.

With `c1ccc(CSc2nnc(-c3ccco3)c(-c3ccco3)n2)cc1`, the inhibition is 19.7% (active).

In the case of `O=C(CN1CCN(c2ccc(O)cc2)CC1)Nc1cc(S(=O)(=O)N2CCOCC2)ccc1Cl`, the inhibition was 1.19%.

As to `Cc1cccc(N=Nc2c(C)[nH]n(-c3ccccc3)c2=O)c1`, the inhibition is 4.19%.

On to `CC(C)N1CCC(N2CCN(Cc3cccnc3)CC2CCO)CC1` (stereo not drawn), for which the inhibition was 1.03%.

Consider `COc1ccccc1-c1nnc(-c2ccc(F)cc2)o1`, for which the inhibition is -1.04%.

Consider `CCC(C)[C@H]1COCCS(=O)(=O)N1Cc1ccc(C)cc1` (stereo partly drawn), for which the inhibition is -0.44%.

As to `Oc1c(Cl)cc(Cl)c(Cl)c1Cc1c(O)c(Cl)cc(Cl)c1Cl`, the inhibition was 48% (active).

On to `Cc1ccc([C@@H]2CC=C(C(=O)O)[C@H](c3cccc(Cl)c3)N2S(=O)(=O)c2ccc(C)cc2)cc1`, for which the inhibition was -3.66%.

`CC(=O)Nc1nc(C)c(-c2csc(Nc3ccc(S(N)(=O)=O)cc3)n2)s1`: the inhibition was -0.24%.

As for `COc1ccc(-c2csc(NC(=O)COC(=O)Cc3ccc(Cl)cc3Cl)n2)cc1`, the inhibition was 25.7% (active).

As for `O=C(O)CCN=C1CCc2ccccc2N1`, the inhibition is 9.07%.

As for `O=[N+]([O-])c1ccc(N/N=C/c2ccccc2)cc1`, the inhibition was 5.14%.

`O=C(CCNC(=O)C1CCN(S(=O)(=O)c2ccccc2)CC1)NC1CC1`: the inhibition is -1.2%.

Regarding `COc1cccc(-c2nc(CS(=O)CC(=O)NCc3ccc(F)cc3)c(C)o2)c1` (stereo not drawn), the inhibition is 1.48%.

In the case of `CCN(CC(=O)NCc1ccc(Cl)cc1)C(=O)CSc1ccccc1`, the inhibition is 1.51%.

In the case of `O=C(CN1CCN(Cc2ccc(F)cc2Cl)C1=O)NCc1cccs1`, the inhibition is 2.32%.

For `COc1ccc(OC)c(/C=C/C(=O)OCC(=O)Nc2ccc3c(c2)OCCO3)c1`, the inhibition was -4.2%.

Consider `CSc1c(SCc2ccccc2)cnn(Cc2ccccc2)c1=O`, for which the inhibition was 52.1% (active).

For the compound `COCCNC(=O)c1ccccc1NS(=O)(=O)c1ccc(C)c([N+](=O)[O-])c1`, the inhibition was -2.57%.

With `CCCC(=O)Nc1ccc2c(c1)nc(CCNC(=O)c1ccco1)n2C`, the inhibition was 3.43%.

As for `COCC(C)NC(=O)CSc1nc2nn(-c3ccccc3)c(=O)c-2c2n1CCCCC2` (stereo not drawn), the inhibition was 0.63%.

For the compound `CC(=O)Nc1ccc(NC(=O)CC2CCCC2)cc1`, the inhibition was 3.46%.

For `Cc1ccccc1OCCOc1ccc([N+](=O)[O-])cc1/C=N/n1cnnc1`, the inhibition is -2.64%.

As for `CC(/C=N/NC(=O)c1ccncc1)=C\c1ccco1`, the inhibition was -1.58%.

Turning to `Oc1oc(-c2ccccc2Br)nc1/C=N/c1ccccn1`, the inhibition is 25.5% (active).

In the case of `COc1ccc(/C=C/C(=O)OCC(=O)Nc2cccc(Oc3ccccc3)c2)c(OC)c1`, the inhibition was 21.4% (active).

With `COc1cc(OC)cc(C(=O)NCCSCc2ccc(Cl)cc2)c1`, the inhibition is -2.49%.

As for `COC(=O)c1cc(-c2cccs2)nc2ccccc12`, the inhibition is -5.99%.

Turning to `COc1ccc(CNC(=O)CN(C(=O)c2csnn2)c2cnc3ccccc3c2)cc1`, the inhibition was 2.77%.

As to `Fc1cccc(Cl)c1CSc1ccc(-c2ccco2)nn1`, the inhibition was -2.56%.

Consider `COc1ccc(Nc2nc(-c3cccnc3)nc3ccccc23)cn1`, for which the inhibition was -1.81%.

Turning to `Cn1c(=O)c2c(ncn2CC(COCc2ccccc2Cl)OCc2ccccc2Cl)n(C)c1=O` (stereo not drawn), the inhibition was 2.8%.

For the compound `COc1cccc(C(=O)N2CCC(n3nccc3NC(=O)C3CCOC3)CC2)c1` (stereo not drawn), the inhibition was 5.08%.

Consider `CC1C(=O)C(C)C(c2ccc(O)cc2)NC1c1ccc(O)cc1` (stereo not drawn), for which the inhibition is -5.96%.

Take `CCC(=O)c1ccc(OCC(=O)OCC(=O)NC2CCCCCC2)cc1`: the inhibition was 2.33%.

For the compound `Brc1ccccc1C1Nc2cccc3cccc(c23)N1`, the inhibition was 11.3%.

Regarding `Cc1cc(C)c(S(=O)(=O)n2cc(C(C)C(N)C(=O)O)c3ccccc32)c(C)c1` (stereo not drawn), the inhibition was -1.29%.

As to `c1ccc(C2=Nc3cccc4cccc(c34)N2)cc1`, the inhibition was 31.5% (active).

Consider `Cc1cc(C)cc(OCC(=O)NC(C)c2ccccc2)c1` (stereo not drawn), for which the inhibition was -2.91%.

`O=C(CCCn1c(SCC(=O)c2ccc(F)cc2)nc2ccccc2c1=O)NCc1ccco1`: the inhibition was -1.64%.

Consider `CCC/C(C)=N\Nc1nc2c(c(=O)n(C)c(=O)n2C)n1C`, for which the inhibition was 0.84%.

For `CO/N=C/c1ccc(N2CCN(C(=O)c3cccc(Cl)c3)CC2)c([N+](=O)[O-])c1`, the inhibition is 4.08%.

As for `COc1ccc(C(=O)Nc2c(N)nc(SCC(=O)Nc3ccc(C(C)=O)cc3)[nH]c2=O)cc1`, the inhibition is 2.83%.

In the case of `COCCOC(=O)c1sc(=S)n(CCOC)c1N`, the inhibition was 30.9% (active).

In the case of `CC(=O)Cn1cnc2c(cnn2-c2ccccc2)c1=O`, the inhibition was 4.35%.

As to `CC(Cc1cccs1)N(Cc1ccc(Cl)cc1)C(=O)c1ccncc1` (stereo not drawn), the inhibition is 0.27%.

For `COc1ccc(-c2csc3nc(-c4ccccc4F)oc(=O)c23)cc1OC`, the inhibition was 21.9% (active).

Turning to `O=C(NC1CC1)c1cccc(Br)c1`, the inhibition was -0.72%.

Turning to `Cc1ccccc1N1CC(C(=O)Nc2nnc(SCCC3OCCO3)s2)CC1=O` (stereo not drawn), the inhibition is 5.32%.

On to `COc1ccccc1CN1CCNC(=O)C1CC(=O)N(C)CC1CCOCC1` (stereo not drawn), for which the inhibition is 1.34%.

For the compound `COc1ccc(C(=O)CC(=O)C(=O)Nc2cc([N+](=O)[O-])ccc2OC)cc1`, the inhibition was 2.15%.

In the case of `CCn1c(SCc2ccccc2)nc2c(c1=O)SCC2`, the inhibition is 5.08%.

Take `C=CCn1c(=S)[nH]c2scc(-c3ccco3)c2c1=O`: the inhibition is 18.5% (active).

For `CCOC(=O)c1c(N)sc(C(C)=O)c1C`, the inhibition is 2.44%.

For `COc1ccc(OCc2nnc3n2N=C(c2ccccc2)C(CC(=O)O)S3)cc1` (stereo not drawn), the inhibition is -0.94%.

As to `CC(O)c1ccc(OCCN(C)c2ccccn2)cc1` (stereo not drawn), the inhibition was 8.79%.

As to `Cc1ccc(-n2c(C)nnc2SCC(=O)NC2CC2)cc1`, the inhibition is 2.72%.

Turning to `CCCCCCC(=O)Nc1nc(C)c(-c2csc(Nc3cc(Cl)ccc3OC)n2)s1`, the inhibition is 11.8%.

In the case of `O=C(Nc1ccc2ccccc2c1)Nc1ccc2snnc2c1`, the inhibition was -25.9%.

As to `Cc1nn(-c2ccccc2)c2c1C(c1ccc(F)cc1)C(C#N)=C(N)O2` (stereo not drawn), the inhibition is 4.31%.

Regarding `CC(CC(=O)N1CCN(c2ccccc2)CC1)S(=O)(=O)c1ccc2c(c1)NC(=O)CS2` (stereo not drawn), the inhibition is -0.25%.

For the compound `CC(C)C(=O)N1CCC2(CC1)Oc1ccc(F)cc1C(=O)C21CC(c2ccccc2)=NO1` (stereo not drawn), the inhibition is 1.14%.

For the compound `C/C=C/C(=O)Nc1ccc(N2CCN(c3ccc(C(F)(F)F)cn3)CC2)nc1`, the inhibition is 8.22%.

`Cc1nc(NC(=O)c2cccc(Cl)c2)sc1-c1csc(Nc2cccc(Cl)c2)n1`: the inhibition was 61.2% (active).

Turning to `O=C(OCC1O[C@@H](OC(=O)c2cc(O)c(O)c(O)c2)[C@@H](OC(=O)c2cc(O)c(O)c(O)c2)[C@@H](OC(=O)c2cc(O)c(O)c(O)c2)[C@@H]1OC(=O)c1cc(O)c(O)c(O)c1)c1cc(O)c(O)c(O)c1` (stereo partly drawn), the inhibition was 62.1% (active).

As for `Fc1ccccc1N=C1Nc2cccc3cccc1c23`, the inhibition was 3.49%.

Take `O=C(O)COc1ccc(-c2nccc(-c3cccs3)n2)cc1`: the inhibition was -4.89%.

Turning to `COc1ccc(CC(=O)Nc2nc(-c3ccc(F)c(F)c3)cs2)cc1OC`, the inhibition is -7.43%.

As to `COc1ccc2nc(Nc3nc4cc5c(cc4s3)OCCO5)sc2c1`, the inhibition was 33.1% (active).

For `CC[C@H]1OC(=O)[C@H](C)[C@@H](O[C@H]2C[C@@](C)(OC)[C@@H](O)[C@H](C)O2)[C@H](C)[C@@H](O[C@@H]2O[C@H](C)C[C@H](N(C)C)[C@H]2O)[C@](C)(O)C[C@@H](C)[C@@H]2N[C@@H](COCCOC)O[C@H]([C@H]2C)[C@]1(C)O`, the inhibition was -4.04%.

Turning to `Cc1nc2ccccc2nc1N/N=C/c1ccc(O)cc1O`, the inhibition was 5.03%.

For the compound `CC(=O)Nc1ccc(NC(=O)CSc2ncnc3c2cnn3Cc2ccccc2)cc1`, the inhibition was 1.73%.

For `FC(F)(F)c1cc(-c2ccco2)nc(NCc2ccc(Cl)cc2)n1`, the inhibition is -10.7%.

Regarding `CC(=O)Nc1ccc(NC(=O)CSC2=NS(=O)(=O)c3ccccc3N2)cc1`, the inhibition is 0.2%.

Turning to `O=C(CCCn1c(SCC(=O)c2ccccc2)nc2ccccc2c1=O)NCC1CCCO1` (stereo not drawn), the inhibition is -0.5%.

Consider `CC(C)(C)OC(=O)NNc1c2ccccc2nc2ccccc12`, for which the inhibition was 10.9%.

Regarding `CCOC(=O)N1CCC(O)(c2cc(C)c(C)cc2C)CC1`, the inhibition is 1.15%.

For the compound `COc1ccccc1C1C(C#N)=C(N)Oc2c1c(-c1ccccc1)nn2-c1ccccc1` (stereo not drawn), the inhibition is 24.5% (active).
